According to PubChem BioAssay AID1159580 (chemical genetic matrix, 2015):
In all, about 5,500 compounds went through this assay and about 2,000 (36%) were called active. Not shown: some 18% with an inconclusive outcome. Some of the results follow. A number with no mark means an inactive call. Cut-off read from the data, not from the text of the source: active = normalized growth mostly below about 0.91 (no sharp cut-off); inconclusive = no clear call, values can overlap the other calls; inactive = mostly above about 0.92.

Assay: chemical genetic growth profiling, strain panel (AID 1159580);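 note: tested at 20 µM; growth read once vehicle control cultures reached saturation at 30 °C; 1 = growth at the plate median or of vehicle wells; lower values mean less growth of the strain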
Details: growth OD

Structure (SMILES): CC(C)c1c(O)ccc2c1CCC1C(C)(C)CCC[C@]21C (some centres not stated)
- normalized growth (S. cerevisiae deletion strains, locus YJR066W, strain TOR1, hits give low values): 0.709 (active)
- normalized growth (S. cerevisiae deletion strains, locus YKL009W, strain mrt4, hits give low values): 0.822 (active)
- normalized growth (S. cerevisiae deletion strains, locus YKL068W, hits give low values): 1.03
- normalized growth (S. cerevisiae deletion strains, locus YKL085W, strain MDH1 (second series), hits give low values): 0.358 (active)
- normalized growth (S. cerevisiae deletion strains, locus YKL085W, strain MDH1, hits give low values): 0.358 (active)
- normalized growth (S. cerevisiae deletion strains, locus YKL160W, strain elf1, hits give low values): 0.729 (active)
- normalized growth (S. cerevisiae deletion strains, locus YKL190W, strain CNB1, hits give low values): 0.0594 (active)
- normalized growth (S. cerevisiae deletion strains, locus YKR001C, strain vps1, hits give low values): 0.0785 (active)
- normalized growth (S. cerevisiae deletion strains, locus YKR026C, strain gcn3, hits give low values): 0.993
- normalized growth (S. cerevisiae deletion strains, locus YKR091W, strain srl3, hits give low values): 0.78 (active)
- normalized growth (S. cerevisiae deletion strains, locus YLL001W, strain dnm1, hits give low values): 0.819 (active)
- normalized growth (S. cerevisiae deletion strains, locus YLL026W, hits give low values): 0.263 (active)
- normalized growth (S. cerevisiae deletion strains, locus YLL041C, strain sdh2, hits give low values): 0.55 (active)
- normalized growth (S. cerevisiae deletion strains, locus YLR027C, strain aat2, hits give low values): 0.254 (active)
- normalized growth (S. cerevisiae deletion strains, locus YLR039C, strain RIC1, hits give low values): 0.127 (active)
- normalized growth (S. cerevisiae deletion strains, locus YLR058C, strain SHM2, hits give low values): 0.104 (active)
- normalized growth (S. cerevisiae deletion strains, locus YLR102C, strain apc9, hits give low values): 0.214 (active)
- normalized growth (S. cerevisiae deletion strains, locus YLR113W, strain HOG1, hits give low values): 0.3 (active)
- normalized growth (S. cerevisiae deletion strains, locus YLR221C, strain rsa3, hits give low values): 0.337 (active)
- normalized growth (S. cerevisiae deletion strains, locus YLR258W, strain gsy2, hits give low values): 0.343 (active)
- normalized growth (S. cerevisiae deletion strains, locus YLR262C, strain YPT6 (second series), hits give low values): 0.146 (active)
- normalized growth (S. cerevisiae deletion strains, locus YLR268W, strain sec22, hits give low values): 0.191 (active)
- normalized growth (S. cerevisiae deletion strains, locus YLR320W, strain mms22, hits give low values): 0.22 (active)
- normalized growth (S. cerevisiae deletion strains, locus YLR342W, strain FKS1 (second series), hits give low values): 0.139 (active)
- normalized growth (S. cerevisiae deletion strains, locus YLR342W, strain FKS1, hits give low values): 0.43 (active)
- normalized growth (S. cerevisiae deletion strains, locus YLR357W, strain rsc2, hits give low values): 1.14
- normalized growth (S. cerevisiae deletion strains, locus YLR370C, strain arc18, hits give low values): 1.06
- normalized growth (S. cerevisiae deletion strains, locus YLR371W, strain rom2, hits give low values): 0.186 (active)
- normalized growth (S. cerevisiae deletion strains, locus YLR384C, strain iki3, hits give low values): 1.01
- normalized growth (S. cerevisiae deletion strains, locus YLR418C, strain cdc73, hits give low values): 0.125 (active)
- normalized growth (S. cerevisiae deletion strains, locus YML016C, strain PPZ1, hits give low values): 0.438 (active)
- normalized growth (S. cerevisiae deletion strains, locus YML032C, strain rad52, hits give low values): 0.315 (active)
- normalized growth (S. cerevisiae deletion strains, locus YML120C, strain ndi1, hits give low values): 0.235 (active)
- normalized growth (S. cerevisiae deletion strains, locus YML124C, strain tub3, hits give low values): 0.241 (active)
- normalized growth (S. cerevisiae deletion strains, locus YMR058W, strain fet3, hits give low values): 0.968
- normalized growth (S. cerevisiae deletion strains, locus YMR078C, strain ctf18, hits give low values): 0.211 (active)
- normalized growth (S. cerevisiae deletion strains, locus YMR125W, strain sto1, hits give low values): 0.928
- normalized growth (S. cerevisiae deletion strains, locus YMR129W, hits give low values): 0.692 (active)
- normalized growth (S. cerevisiae deletion strains, locus YMR205C, strain PFK2, hits give low values): 0.305 (active)
- normalized growth (S. cerevisiae deletion strains, locus YMR223W, strain ubp8, hits give low values): 0.21 (active)
- normalized growth (S. cerevisiae deletion strains, locus YMR231W, strain pep5, hits give low values): 0.93
- normalized growth (S. cerevisiae deletion strains, locus YMR307W, strain GAS1, hits give low values): 0.179 (active)
- normalized growth (S. cerevisiae deletion strains, locus YNL067W, strain RPL9B, hits give low values): 0.279 (active)
- normalized growth (S. cerevisiae deletion strains, locus YNL071W, strain lat1, hits give low values): 0.13 (active)
- normalized growth (S. cerevisiae deletion strains, locus YNL128W, strain TEP1, hits give low values): 0.205 (active)
- normalized growth (S. cerevisiae deletion strains, locus YNL183C, strain NPR1, hits give low values): 0.627 (active)
- normalized growth (S. cerevisiae deletion strains, locus YNL209W, strain ssb2, hits give low values): 0.689 (active)
- normalized growth (S. cerevisiae deletion strains, locus YNL233W, strain BNI4, hits give low values): 0.0951 (active)
- normalized growth (S. cerevisiae deletion strains, locus YNL248C, strain rpa49, hits give low values): 0.989
- normalized growth (S. cerevisiae deletion strains, locus YNL250W, strain rad50, hits give low values): 0.786 (active)
- normalized growth (S. cerevisiae deletion strains, locus YNL271C, strain bni1, hits give low values): 0.74 (active)
- normalized growth (S. cerevisiae deletion strains, locus YNL298W, strain CLA4, hits give low values): 0.636 (active)
- normalized growth (S. cerevisiae deletion strains, locus YNL307C, strain MCK1, hits give low values): 0.0705 (active)
- normalized growth (S. cerevisiae deletion strains, locus YNL322C, strain KRE1 (second series), hits give low values): 1.03
- normalized growth (S. cerevisiae deletion strains, locus YNL322C, strain KRE1, hits give low values): 0.0898 (active)
- normalized growth (S. cerevisiae deletion strains, locus YNR049C, strain mso1, hits give low values): 0.994
- normalized growth (S. cerevisiae deletion strains, locus YNR052C, strain pop2, hits give low values): 0.313 (active)
- normalized growth (S. cerevisiae deletion strains, locus YOL006C, strain TOP1, hits give low values): 0.227 (active)
- normalized growth (S. cerevisiae deletion strains, locus YOL012C, strain htz1): 0.469
- normalized growth (S. cerevisiae deletion strains, locus YOL147C, strain pex11, hits give low values): 0.131 (active)
- normalized growth (S. cerevisiae deletion strains, locus YOR001W, strain rrp6, hits give low values): 0.556 (active)
- normalized growth (S. cerevisiae deletion strains, locus YOR061W, strain CKA2, hits give low values): 0.173 (active)
- normalized growth (S. cerevisiae deletion strains, locus YOR069W, strain VPS5, hits give low values): 0.372 (active)
- normalized growth (S. cerevisiae deletion strains, locus YOR070C, strain gyp1, hits give low values): 0.157 (active)
- normalized growth (S. cerevisiae deletion strains, locus YOR080W, strain dia2, hits give low values): 0.685 (active)
- normalized growth (S. cerevisiae deletion strains, locus YOR083W, strain WHI5, hits give low values): 0.424 (active)
- normalized growth (S. cerevisiae deletion strains, locus YOR106W, strain vam3, hits give low values): 0.274 (active)
- normalized growth (S. cerevisiae deletion strains, locus YOR136W, strain idh2, hits give low values): 0.287 (active)
- normalized growth (S. cerevisiae deletion strains, locus YOR144C, strain elg1, hits give low values): 0.295 (active)
- normalized growth (S. cerevisiae deletion strains, locus YOR184W, strain ser1, hits give low values): 0.134 (active)
- normalized growth (S. cerevisiae deletion strains, locus YOR231W, strain MKK1, hits give low values): 0.366 (active)
- normalized growth (S. cerevisiae deletion strains, locus YOR265W, strain rbl2, hits give low values): 0.31 (active)
- normalized growth (S. cerevisiae deletion strains, locus YOR270C, strain vph1, hits give low values): 0.632 (active)
- normalized growth (S. cerevisiae deletion strains, locus YOR290C, strain snf2, hits give low values): 0.712 (active)
- normalized growth (S. cerevisiae deletion strains, locus YOR316C, strain cot1, hits give low values): 0.263 (active)
- normalized growth (S. cerevisiae deletion strains, locus YPL051W, strain arl3, hits give low values): 0.322 (active)
- normalized growth (S. cerevisiae deletion strains, locus YPL078C, strain atp4, hits give low values): 0.925
- normalized growth (S. cerevisiae deletion strains, locus YPL106C, strain sse1, hits give low values): 0.815 (active)
- normalized growth (S. cerevisiae deletion strains, locus YPL240C, strain hsp82, hits give low values): 0.29 (active)
- normalized growth (S. cerevisiae deletion strains, locus YPL241C, strain CIN2, hits give low values): 0.166 (active)
- normalized growth (S. cerevisiae deletion strains, locus YPL256C, strain CLN2, hits give low values): 0.521 (active)
- normalized growth (S. cerevisiae deletion strains, locus YPR119W, strain clb2, hits give low values): 0.187 (active)
- normalized growth (S. cerevisiae deletion strains, locus YPR141C, strain kar3, hits give low values): 1.01
- normalized growth (S. cerevisiae deletion strains, locus YPR163C, strain tif3, hits give low values): 0.187 (active)
- normalized growth (S. cerevisiae deletion strains, locus YPR167C, strain met16, hits give low values): 0.139 (active)
- normalized growth (S. cerevisiae deletion strains, strain wtn01, hits give low values): 0.132 (active)
- normalized growth (S. cerevisiae strains, strain wild type, hits give low values): 0.0726 (active)
